Screening data: PubChem, National Center for Advancing Translational Sciences (NCATS)
Hits are enriched below; roughly 10% of the tested compounds scored in any of these assays.
HPGD inh: HPGD (human) dehydrogenase inhibition. P15428. purified HPGD, NADH fluorescence kinetic, PGE2 substrate. Potency, µM, inactives show at the top dose activity change, negative = inhibition, actives largely listed as inhibitors. 4.3% of 150,000 active. AID 894; also: potency is read from the fitted curve at half-maximal effect
Target sequence (P15428 whole entry, looked up): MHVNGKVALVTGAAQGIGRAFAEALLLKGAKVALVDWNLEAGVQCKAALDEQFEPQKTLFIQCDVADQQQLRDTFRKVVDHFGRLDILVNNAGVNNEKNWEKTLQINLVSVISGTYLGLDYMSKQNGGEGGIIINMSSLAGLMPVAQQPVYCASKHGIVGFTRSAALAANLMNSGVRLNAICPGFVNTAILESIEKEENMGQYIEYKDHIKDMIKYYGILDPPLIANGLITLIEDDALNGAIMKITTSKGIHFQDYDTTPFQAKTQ
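20 nM HPGD preincubated 15 min at room temperature with compound in 50 mM Tris-HCl pH 8, 0.01% Tween 20. Started with 1 mM NAD+ and 30 uM prostaglandin E2; NADH fluorescence (360/450 nm) read 5 times over 30-s intervals, last minus first.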
ALDH1A1 block: inhibitors of human aldehyde dehydrogenase 1A1; AID 1030; P00352; 7.3% of 220,000 active; Potency, µM (highest dose often 75.3 µM), inactives show at the top dose activity, negative = inhibition, most hits filed as inhibitors; Purified ALDH1A1, NADH fluorescence, propionaldehyde substrate;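 also: potency is read from the fitted curve at half-maximal effect; plate controls were no enzyme wells and a reference inhibitor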
PNC assembly inh: blocks assembly of the perinucleolar compartment. PC3M PTB-GFP, PNC prevalence imaging, 16 h; hits give low values. activity change (PNC), negative = inhibition, % at 10 µM. 3.1% of 140,000 active. AID 2417;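 active = readout at or below -70, meaning at least 70% loss of cells showing the perinucleolar compartment, a nuclear body marking cancer cells; inconclusive = readout between -30 and a set limit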;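 also: plate controls were DMSO wells for no effect and camptothecin positive control wells for full effect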
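Compounds are pinned in duplicate onto adhered PC3M cells stably expressing GFP-tagged PTB and incubated 16 h at 37 C. Cells are then fixed, nuclei stained with Hoechst, and PNC-positive cells counted.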
KinaseGlo FLuc: blocks Kinase-Glo luciferase, a counter-screen artifact; Q27757; Kinase-Glo luciferase, ATP luminescence, 8 min; Potency, µM (doses to about 38.3 µM), without a hit: at the highest dose activity change, negative = inhibition, actives largely listed as inhibitors; 0.28% of 200,000 active; AID 1379; active = well fitted inhibition curve with a large enough effect; inconclusive = small, poorly fitted or top-dose-only effect; also: potency is read from the fitted curve at half-maximal effect; nearly all actives have a fitted effect of over 60% in size
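Inhibition of Kinase-Glo luciferase light generation was assessed at 10 uM ATP in pH 7.2 imidazole buffer, with luminescence measured after eight minutes at ambient temperature.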
IMPase cell inh: membrane-permeable compound that blocks inositol monophosphatase. inhibition (IP1 accumulation), % at 46.1 µM. CHO-M1 cells, IP1 accumulation, HTRF TR-FRET ratio. P97697. 120,000 tested, under 10 active; active = well fitted curve in the direction sought with a large enough effect in the signal ratio, not every such curve was filed as active; inconclusive = small, poorly fitted or top-dose-only effect, or a change in a side signal; inactive = no such curve, though single readings can be large or run the other way; the % refers to the signal ratio;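 also: cells stimulated with carbachol in lithium chloride buffer; plate controls were DMSO basal wells for no effect and reference inhibitor wells for full effect; higher means more IMPase inhibition seen as more IP1 and lower FRET ratio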
Target sequence (P97697 whole entry, looked up): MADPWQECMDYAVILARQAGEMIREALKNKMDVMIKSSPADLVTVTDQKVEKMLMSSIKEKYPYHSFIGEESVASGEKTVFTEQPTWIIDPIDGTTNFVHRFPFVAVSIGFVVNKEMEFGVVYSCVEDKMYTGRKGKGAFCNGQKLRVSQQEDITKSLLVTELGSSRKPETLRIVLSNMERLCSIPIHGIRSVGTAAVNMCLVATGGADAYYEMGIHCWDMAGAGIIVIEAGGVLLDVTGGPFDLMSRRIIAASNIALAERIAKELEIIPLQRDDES
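CHO-M1, 2000 cells/well, cultured 16–30 h; cpd up to 46 uM; carbachol (50 uM solution, stimulation buffer w/ 50 mM LiCl, pH 7.4), 30 min 37C; IP-One TR-FRET, 10 min RT; Ex 320/Em 665, 620; Hill-fit AC50.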
LMNA splice mod: modulators of lamin A splicing; 0.01% of 200,000 active; HeLa LMNA splicing GFP/RFP minigene ratio, 48 h; AID 1487; Potency, µM (top dose mostly 46.1 µM), for inactives: at the top dose ratio change, negative = inhibition, actives largely listed as inhibitors; active = well fitted inhibition curve with a large enough effect in the signal ratio, with a control signal flat, not every such curve was filed as active; inconclusive = small, poorly fitted or top-dose-only effect, or effect the other way, or a change in a side signal; the % refers to the signal ratio; also: potency is read from the fitted curve at half-maximal effect
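Read-out is the ratio of GFP to DsRed2 object intensity, acquired by 488 nm laser-scanning cytometry on HeLa lamin A-EGFP minigene reporter cells. Compound incubation 48 hrs at 37 °C in Opti-MEM with 2% FBS; DMSO 0.5% final.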
* marks the source's active call; other numbers are inactive results; ? = inconclusive; · = no result shown; [ ] = another dose, or the depositor's remark. Unless noted, calls follow the shape of the dose curve; as a rule, active = well fitted inhibition curve with a large enough effect (not every such curve was filed as active); inconclusive = small, poorly fitted or top-dose-only effect, or another doubt; inactive = no such curve, though single readings can be large or run the other way. Unless noted, % is scaled to controls: 0 for no effect and ±100 for the full control effect.

SMILES	HPGD inh	ALDH1A1 block	PNC assembly inh	KinaseGlo FLuc	IMPase cell inh	LMNA splice mod
O=C(NCc1cccs1)C1CCC(CNS(=O)(=O)c2cccs2)CC1 (stereo not given)	-8%	14µM*	-15	-2%	-6	3%
CC1CCc2nn(CC(=O)NCCN3CCOCC3)cc2C1 (stereo not given)	-5%	1%	-82*	2%	10	-12%
COC(=O)C1=NOC2(C=C(Br)C(OC)=C(Br)C2=O)C1 (stereo not given)	·	-13%[13.5 µM]	·	·	·	·
Cc1cccc(CNc2nc(-c3ccccc3CN(C)C)nc3ccccc23)c1	-6%	-3%	·	0%	·	?
Cc1cc(=O)[nH]c2cc(O)ccc12	?	?	?	3%	-2	0%
CCCNC(=O)Cn1c(=O)cc(C)c2c(C)nn(-c3cccc(F)c3)c21	·	·	·	·	·	17%[46 µM]
O=C(CSc1nc2ccccc2c(=O)[nH]1)Nc1ccc(S(=O)(=O)N2CCCC2)cc1	14µM*	2.2µM*	-1	1%	1	?
Cc1ccccc1NC(=O)c1cc(C(=O)c2cc(Cl)ccc2O)cn(-c2ccccc2C)c1=O	10µM*	-3%	22	0%	·	?
Cc1c(Br)c([N+](=O)[O-])nn1CC(=O)Nc1sc2c(c1C(=O)OC(C)C)CCCC2	-24%	-10%	26	-8%	?	1%
Cc1cccc(NC(=O)CCS(=O)(=O)c2cccc3nsnc23)c1C	?	25µM*	40	0%	2	1%
CCCn1nc(C(=O)OCC(=O)Nc2ncc(Cl)c(C)c2Cl)c2ccccc2c1=O	-2%	?	-113*	2%	6	-5%
COc1ccc2c(-c3ccccc3)cc(=O)[nH]c2c1	?	?	?	-1%	5	?
CC(C)(C)c1ccc(OCC(=O)Nc2c(C(=O)c3ccc(F)cc3)oc3ccccc23)cc1	·	·	·	·	3	·
COc1ccc(-c2nc3cnc(N(C)C)nc3n(CCc3ccccc3)c2=O)cc1	-28%	?	·	-6%	·	·
CN(C)S(=O)(=O)c1cc(NC(=O)CN2CCc3ccccc32)ccc1Cl	·	1.6µM*	·	·	·	·
COC(=O)[C@@]1(Cc2ccc(OC)cc2)[C@@H]2[C@@H](CC(=O)[C@H]2CC(=O)C(=O)N2CCCC2)CN1C(=O)c1ccccc1	-7%	-9%	·	-2%	·	·
COc1cccc(-n2nnc3c(=O)n(Cc4c(F)cccc4Cl)cnc32)c1	28µM*	?	6	0%	0	5%
O=C(CCS(=O)(=O)c1ccccc1)NCCS(=O)(=O)c1ccccc1	·	-9%	·	0%	·	?
CCOC(=O)c1c(N)nn(C(=O)C(C)(C)C)c1-c1ccccc1	?	23%	10	-1%	5	0%
CC(C)c1ccccc1NC(=O)COc1ccc(C(=O)NCCc2ccccc2)cc1	-5%	0%	2	3%	5	?
CCc1cc(C(=O)COc2ccccc2F)c(O)cc1O	32µM*	?	37	1%	1	?
CCOC(=O)c1sc(NC(=O)CC)nc1C	·	3%	·	-3%	·	0%[9.22 µM]
O=C(CCCOc1ccccc1)N1CCCCC1	4µM*	-1%	-19	-29%	2	7%
CC1=C(C(=O)Nc2cccnc2)C(c2ccccn2)n2nnnc2N1 (stereo not given)	-17%	14µM*	34	-2%	2	-7%
CCC1CCC2(CC1)NNC(=S)NN2	10µM*	7.5µM*	-25	19%	-4	7%
SMILES	HPGD inh	ALDH1A1 block	PNC assembly inh	KinaseGlo FLuc	IMPase cell inh	LMNA splice mod
S=C(NCC1CCCO1)Nc1ccc(Cl)c(Cl)c1 (stereo not given)	·	-10%	·	0%	·	?
CCn1cnc2sc(C(=O)N(Cc3ccc(N(C)C)cc3)Cc3ccco3)c(C)c2c1=O	-14%	8.9µM*	?	3%	11[1.84 µM]	?
O=c1c2ccccc2nc(SCc2ccc([N+](=O)[O-])cc2)n1-c1ccccc1	-6%	5%	37	-3%	2	0%
COc1ccc2c(c1)Cc1sc(NC(=O)c3cccnc3)nc1-2	·	3.5µM*	·	-4%	·	-16%[46 µM]
Cc1c(C(=O)c2no[n+]([O-])c2C(=O)c2cnn(C)c2C)cnn1C	-16%	0.89µM*	-24	-1%	14	?
Cc1ccc(C(=O)Nc2nc3ccc(S(C)(=O)=O)cc3s2)s1	-24%	?	22	-6%	-2	6%
CC(=O)NC(=S)NNC(=O)COc1ccc([N+](=O)[O-])cc1	·	22µM*	·	-4%	·	·
Cc1cc(C2=NNC(=Nc3ccccc3)SC2)c(C)n1C	·	?	·	-4%	·	·
CCN(CC)S(=O)(=O)c1ccc(NC(=O)c2c(C)oc3ncnc(N4CCOCC4)c23)cc1	·	·	·	·	·	-5%[46 µM]
O=C(NCCCn1ccnc1)Nc1cccc2ccccc12	-21%	7%	-100*	3%	-13	-3%
Cc1cc(C)c(S(=O)(=O)N(C)CC(N)=O)c(C)c1	-15%	11%	-85*	1%	3	3%
Clc1nssc1=Nc1ccc(Br)cc1	·	1.8µM*	·	-2%	·	·
Cc1c(N=NC2=C(O)CCCC2=O)c(=O)n(-c2ccccc2)n1C	·	13µM*	·	-1%	·	·
COc1ccc(CCNC(=O)Cc2cccs2)cc1	35µM*	2%	-19	3%	·	9%
NS(=O)(=O)c1ccc(NCc2nc3ccccc3[nH]2)cc1	-4%	0%[13.5 µM]	·	1%[7.66 µM]	·	·
Cc1ccc(-n2nnnc2SCC(=O)N2CC(=O)Nc3ccccc32)cc1	?	11µM*	?	0%	11	-9%
Cn1c(=O)c(-c2cc(F)cc(F)c2)nc2cnc(Oc3ccccc3)nc21	?	?	·	-4%	·	·
COC(=O)C1=C(C(=O)OC)[C@@H]2N(C)c3ccc(OC)cc3[C@@]23C[C@@H](C(=O)OC)N(S(=O)(=O)c2ccc(C)cc2)C3=N1	2%	-10%[13.5 µM]	·	-1%[7.66 µM]	·	1%[9.22 µM]
Cc1ccc(S(=O)(=O)N2CCCOC2CNC(=O)C(=O)NCc2ccncc2)cc1 (stereo not given)	3%	?	?	-2%	·	-3%
COCCOC(=O)C1=C(C)NC(SCC(=O)NC(C)(C)C)=C(C#N)C1c1ccco1 (stereo not given)	16µM*	6%	?	1%	3	-2%
COC/C=C/C1=CC2=CC(=O)C(C)(OC(=O)c3ccc(Cl)nc3)C(=O)C2=CO1 (stereo not given)	-16%	3%	·	0%	·	·
Clc1ccc(/C=C/c2nc3ccccc3[nH]2)cc1	?	?	-1	13µM*	-2	?
COc1cc(OC)cc(C(=O)Nc2cc3c(cc2N2CCOCC2)n(C)c(=O)n3C)c1	·	·	·	·	-5	·
COc1ccccc1NC(=O)C(=O)NCC(c1ccc2c(c1)OCO2)N1CCN(C)CC1 (stereo not given)	·	·	·	·	·	-14%[46 µM]
O=C1NC2=C(CCc3ccccc32)C(c2ccccc2)N1 (stereo not given)	?	?	-113*	2%	·	?
